Experimental data: the supplement of paper PMC3334620
In all, about 33,000 sequences were measured (“E-score (-0.5 to 0.5)”: median about -0.013, highest 2% from about 0.3 on). This excerpt belongs to a sample that is enriched for the highest values.

What follows are sequences tested against T1, Msn1 (UniProt P22148) (assay: PBM E-score (8-mer binding enrichment) (E-score (-0.5 to 0.5)); higher = stronger / more preferred TF binding). Details: protein concentration: 200 nM; construct: GST-full length.
T1 sequence: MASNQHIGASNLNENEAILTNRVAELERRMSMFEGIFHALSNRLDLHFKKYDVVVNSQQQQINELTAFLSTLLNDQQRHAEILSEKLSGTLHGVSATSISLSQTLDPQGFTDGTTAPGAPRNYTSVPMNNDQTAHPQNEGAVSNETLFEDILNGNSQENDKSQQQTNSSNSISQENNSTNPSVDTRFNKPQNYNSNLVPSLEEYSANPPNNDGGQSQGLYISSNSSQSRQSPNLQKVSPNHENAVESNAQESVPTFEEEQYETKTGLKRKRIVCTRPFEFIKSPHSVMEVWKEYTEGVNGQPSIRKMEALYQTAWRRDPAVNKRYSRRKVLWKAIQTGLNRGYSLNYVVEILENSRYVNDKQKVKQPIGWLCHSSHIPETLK
How it was run: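 For each ungapped eight-base word taken together with its reverse complement, the Universal PBM Analysis Suite assigned an E-score. Binding data came from GST-tagged yeast transcription factors, applied at about 100-200 nM, on universal all-10-mer Agilent arrays made double-stranded by primer extension. Fluorescent anti-GST marked bound protein, and scans were normalised with masliner.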

Row | Sequence | PBM E-score
1 | AGTACATG | 0.266
2 | CTTGTCAC | 0.296
3 | AAAGGACA | 0.445
4 | AATGTACC | 0.311
5 | ACATGTTA | 0.199
6 | AAAGATAA | 0.14
7 | AGTTGTCC | 0.441
8 | CTACAATA | 0.0926
9 | CCACAACC | -0.0582
10 | CAGCACAG | 0.00522
11 | ACAAAATC | 0.352
12 | AATAGGAC | 0.387
13 | AAGATGTC | 0.252
14 | GTAGGACA | 0.479
15 | ACAGCCTG | -0.0349
16 | CACATCTA | 0.0157
17 | CGACTTTA | 0.201
18 | ATCCGGGA | -0.0993
19 | GGAGGACC | -0.25
20 | ATAGCACA | -0.0389
21 | CTTGTATC | 0.106
22 | CGTCCCTA | -0.0646
23 | TCAGCTCA | -0.149
24 | CCGCTCTA | 0.0134
25 | ACACAAAC | 0.0132

Row | Sequence | PBM E-score
26 | CATGACAC | 0.193
27 | GCCGGAGA | 0.0857
28 | GCAAGACA | 0.157
29 | CGCCAGCG | -0.278
30 | TCATCCGA | 0.183
31 | GCGGGTGA | -0.0547
32 | CACACATA | 0.0356
33 | AGTTATTA | 0.0736
34 | AACAAATC | 0.0327
35 | CAGGTGAA | 0.0265
36 | ATCGCCTC | -0.0571
37 | ACTGTACT | -0.00421
38 | AACAGCGT | 0.0185
39 | ACCGTCGT | 0.142
40 | CGGACGGA | -0.00604
41 | GACGGACA | 0.386
42 | AAAGTCCG | 0.342
43 | ATGGGCAA | 0.0683
44 | ATAGACAA | 0.41
45 | CGGCCGAC | 0.194
46 | AGTTTGTA | 0.182
47 | AAATAGCA | -0.00406
48 | AACATGTA | 0.186
49 | CGATACCG | -0.0866
50 | AACATGAT | 0.173

Row | Sequence | PBM E-score
51 | AATGGCTA | -0.0496
52 | GAGAGTTA | -0.0018
53 | GTCGCGAC | 0.349
54 | AGTACATA | 0.221
55 | AAGGACTT | 0.347
56 | AAGACACA | 0.169
57 | GAGGGACC | -0.268
58 | AGTACTTG | 0.147
59 | CCAGCATC | -0.148
60 | GCCTACCA | -0.174
61 | CTTATCTA | 0.0318
62 | GGACACAC | 0.382
63 | CTACAATC | 0.0383
64 | CTGTACAG | 0.0843
65 | AATAGGAA | 0.102
66 | GTCAGGAC | 0.316
67 | AATTGTAC | 0.365
68 | CGAATGAC | 0.258
69 | ACATTAAC | 0.254
70 | CCTGGACG | -0.182
71 | AGTTTTTC | 0.0155
72 | GGACATCA | 0.396
73 | CTTGTGTA | 0.114
74 | TGAACTCA | 0.0356
75 | ACGGGAGG | -0.268

Row | Sequence | PBM E-score
76 | CGCAAACA | 0.143
77 | GTTACAAA | 0.158
78 | AAACTGCT | -0.222
79 | AAGGACAT | 0.49
80 | GCGGCTCC | -0.285
81 | AGACAAGG | 0.162
82 | ACAAACGG | 0.298
83 | ACGTACAG | -0.0675
84 | GCAAGGAC | 0.395
85 | CGACAGAC | -0.0767
86 | CATTTGGC | 0.0384
87 | CGGAGGAC | 0.0943
88 | GACAAGCA | 0.278
89 | ATGAGACC | -0.0403
90 | ATTGTTAA | 0.0881
91 | ATACAAAC | 0.125
92 | GCCCGCAA | -0.0655
93 | GGACAATA | 0.464
94 | CTTATGTA | 0.124
95 | GCACCGAA | 0.0642
96 | ACGTGTCG | 0.0594
97 | GTGTCAAA | 0.096
98 | AGGTCCGG | 0.041
99 | AGGTCTAC | -0.0162
100 | TAGAGACA | 0.377

Row | Sequence | PBM E-score
101 | ATCGTGCA | 0.125
102 | AACATTAA | 0.158
103 | AAGCGGAC | 0.014
104 | AGTGTCTA | 0.188
105 | ACATATTG | 0.321
106 | ATCCTATG | -0.0491
107 | GATCAGAC | -0.195
108 | GTGTACCA | 0.189
109 | CTTTGGAC | 0.262
110 | AACCACAA | 0.042
111 | GTGGGACA | 0.455
112 | ACAAATTC | 0.306
113 | AATTAGCG | 0.0486
114 | CTCGGACA | 0.44
115 | ACGACATC | 0.163
116 | ACAGGGAT | -0.147
117 | ACCGCCAG | -0.04
118 | GGAGACAC | 0.0421
119 | GTACAAAC | 0.421
120 | GAGGGAGA | -0.218
121 | AAGACAAA | 0.45
122 | GGACAGAC | 0.375
123 | AATCCTTA | -0.134
124 | GTGTCGCA | 0.0382
125 | CTCCTAGA | -0.0389

Row | Sequence | PBM E-score
126 | CTTGTACA | 0.311
127 | CCATACCA | 0.0887
128 | ACCAGAGC | -0.124
129 | CTGCTCAA | 0.0116
130 | CGAGCACG | -0.175
131 | TATTGTGA | 0.0467
132 | AGTGTCCG | 0.179
133 | GTGGGATA | -0.0948
134 | GCTCGAAA | -0.00351
135 | AAATGGAT | -0.0165
136 | CCTTGTCA | 0.0263
137 | ACTCGACC | -0.143
138 | CCTACCAA | 0.133
139 | CCGGTACG | -0.262
140 | CGACAAAC | 0.36
141 | ACAGCCGA | -0.16
142 | CACAAACC | -0.135
143 | CTGGTCCC | -0.218
144 | AATATGTA | 0.335
145 | GGACTTTA | 0.328
146 | GACCATTA | 0.0825
147 | CCGCTAAG | 0.0391
148 | AAATTTGA | 0.19
149 | ACTTGTCG | 0.297
150 | ATACAATC | -0.0273

Row | Sequence | PBM E-score
151 | CTTTATGA | 0.0103
152 | GTTGTCGA | 0.00891
153 | GATGACTA | -0.0556
154 | TACAAACA | 0.301
155 | CACGGACA | 0.455
156 | ATAACGAT | -0.192
157 | CCTTTGGC | -0.132
158 | CGAGTGAC | 0.0781
159 | TGGCGAAA | -0.095
160 | AGGGGCAG | -0.13
161 | AGCGAACG | -0.274
162 | AAAAAATC | 0.105
163 | GCACATTA | -0.0601
164 | AAATTAAC | 0.0769
165 | GCCAAGCA | -0.199
166 | AGTATGTC | 0.353
167 | ATGTCGCG | 0.387
168 | ACCGGACG | -0.0239
169 | GTTAGACA | 0.33
170 | ATACACTG | 0.0602
171 | TAGGACCA | 0.202
172 | CCAGGACG | 0.109
173 | CAGCACTG | -0.226
